# Several values for one entry are separate records, joined by “and”; a condition that tells them apart may be missing. Equal entries are not always repeated. In all, about 1,000 compounds went through this assay and about 250 (25%) were called active. Roughly 31% stayed inconclusive and do not appear here. The list is a sample of the results. Potency and affinity values are given separately. Values without a mark were called inactive. How the calls were made is not given here.
# Assay: compound activity on host-cell Toxoplasma growth – dose response (AID 1259420);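 further: host cells were HeLa; final incubation lasted 72 hours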
# Conditions: Toxoplasma gondii growth in host cells, no IFN-gamma; at 19.5 µM unless noted
row,Structure (SMILES),max activity
1,Cn1nc2c(c1C(=O)Nc1ccc(N3CCCCC3)c(F)c1)CCCC2,25.8% [at 10 µM]
2,Cc1ccccc1-c1ccc([C@H]2[C@@H](CO)N3C(=O)CN(C(=O)c4ccncc4)C[C@@H]23)cc1,-13.9% [at 0.16 µM]
3,CN(C)C1CCN(Cc2cccc(C#N)c2)C(C(=O)O)C1 (stereo not given),8.23%
4,Cc1nnsc1CN(C)Cc1[nH]c2ccc(F)cc2c1C,12.6% [at 0.16 µM]
5,CC(C)NC(=O)N1CC(=O)N2[C@H](CO)[C@H](c3ccc(/C=C/c4ccccc4)cc3)[C@@H]2C1,20.9%
6,COc1ccc(-c2nc(NCCN3CCOCC3)c3ccccc3n2)cc1,8.12%
7,COc1ccc(-c2nc(NCCCN3CCCC3)c3ccccc3n2)cc1,7.2%
8,COc1ccc(-c2nc(NCCN3CCC(C)CC3)c3ccccc3n2)cc1,5.6% [at 10 µM]
9,COc1ccc(-c2ccc([C@H]3[C@H]4CN(Cc5ccccc5)CC(=O)N4[C@H]3CO)cc2)cc1,43.4%
10,COc1ccc(-c2nc(NCCN3CCN(C)CC3)c3ccccc3n2)cc1,12.8%
11,CC(c1cc2ccccc2s1)N(O)C(N)=O (stereo not given),-4.76% [at 5 µM]
12,CN1[C@H](CO)[C@@H]2c3ccccc3N(C(=O)C3CCCCC3)C[C@@H]21,-10.7% [at 0.3 µM]
13,O=S(=O)(c1ccccc1)N1CCCCN2[C@@H](CO)[C@H](c3ccc(C#CC4CCCC4)cc3)[C@@H]2C1,49.6%
14,C/C=C/c1ccc([C@@H]2[C@@H](CO)N3CCCCN(CCC(F)(F)F)C[C@@H]23)cc1,39.6%
15,O=S(=O)(c1cccs1)N1CCCCN2[C@@H](CO)[C@@H](c3ccc(/C=C/c4ccccc4)cc3)[C@@H]2C1,38.2%
16,C/C=C/c1ccc([C@H]2[C@@H](CO)N3CCCCN(S(=O)(=O)c4ccc(OC)cc4)C[C@H]23)cc1,19.6%
17,CCC[C@@]1(CCc2ccccc2)CC(=O)C([C@H](CC)c2cccc(NS(=O)(=O)c3ccc(C(F)(F)F)cn3)c2)C(=O)O1 (stereo not given in full),6.55% [at 10 µM]
18,Cc1ccc(-c2ccc([C@H]3[C@@H](CO)N4C(=O)CN(C(=O)NC(C)C)C[C@@H]34)cc2)cc1,-19.8% [at 5 µM]
19,COCCC(=O)c1cc2c(s1)CCN2Cc1cccnc1,-10.9% [at 0.6 µM]
20,CN1CCC(=C2c3ccccc3C=Cc3ccccc32)CC1,23.8%
21,N#C[C@H]1[C@@H](c2ccc(C3=CCCCC3)cc2)[C@@H](CO)N1C(=O)Nc1ccccc1F,15.8% [at 10 µM]
22,COc1ccc(-c2ccc([C@H]3[C@H](C#N)N(C(=O)NC(C)C)[C@H]3CO)cc2)cc1,23.7%
23,N#C[C@H]1[C@@H](c2ccc(-c3cccnc3)cc2)[C@@H](CO)N1C(=O)Nc1ccc(F)cc1,7.86%
24,CCCNC(=O)N1C[C@@H]2N[C@H](C1)C2c1ccc(-c2ccccc2C)cc1 (stereo not given in full),14.1% and 25.2%

row,Structure (SMILES),max activity
1,N#C[C@H]1[C@H](c2ccc(C#Cc3ccccc3F)cc2)[C@@H](CO)N1C(=O)c1cccnc1,-12.3% [at 10 µM]
2,COc1cccc(C#Cc2ccc([C@H]3[C@@H](C#N)N(C(=O)c4ccccn4)[C@@H]3CO)cc2)c1,21.5%
3,N#C[C@@H]1[C@H](c2ccc(C#Cc3cccc(F)c3)cc2)[C@H](CO)N1C(=O)C1CCOCC1,23.4%
4,N#C[C@H]1[C@H](c2ccc(C#Cc3cccc(F)c3)cc2)[C@@H](CO)N1C(=O)C1CCOCC1,10.6%
5,CC(C)C#Cc1ccc([C@@H]2[C@H]3CN(S(=O)(=O)c4ccccc4)CC(=O)N3[C@H]2CO)cc1,15.9%
6,CN1C[C@H]2CN(Cc3ccc4c(c3)OCO4)CCC[C@@]2(C(=O)O)C1,-10.3% [at 5 µM]
7,CS(=O)(=O)N1CC(=O)N2[C@H](CO)[C@@H](c3ccc(C#CCC4CCCC4)cc3)[C@@H]2C1,58.7%
8,CC(C)C#Cc1ccc([C@H]2[C@H](CO)N3C(=O)CN(C(=O)NC4CCCC4)C[C@@H]23)cc1,-11.2%
9,COc1ccccc1-c1ccc([C@H]2[C@H](CO)N[C@@H]2C#N)cc1,29.5%
10,COc1ccccc1C#Cc1ccc([C@@H]2[C@@H](CO)N3CCCCN(C(=O)C4CCC4)C[C@H]23)cc1,18.4% [at 10 µM]
11,N#Cc1cccc(-c2ccc([C@H]3[C@H]4CN(Cc5ccccc5F)CCCCN4[C@H]3CO)cc2)c1,25.1%
12,COc1ccccc1C#Cc1ccc([C@H]2[C@@H](CO)N3CCCCN(C(=O)C4CCC4)C[C@@H]23)cc1,-3.84% [at 0.16 µM]
13,N#Cc1cccc(-c2ccc([C@@H]3[C@H]4CN(Cc5ccccc5F)CCCCN4[C@H]3CO)cc2)c1,-16.7% [at 0.6 µM]
14,O=C(C1CCC1)N1C[C@@H]2N[C@H](C1)C2c1ccc(/C=C/c2ccccc2)cc1 (stereo not given in full),-22.2% [at 0.3 µM]
15,NCCNC(=O)c1nc(-c2ccc(Br)o2)no1,7.54% [at 0.08 µM]
16,O=C(Cc1cccnc1)N1CC(=O)N2[C@@H](CO)[C@H](c3ccc(C4=CCCCC4)cc3)[C@@H]2C1,18.9% [at 0.16 µM]
17,Cc1nc2c(cnn2-c2ccccc2)c(=O)n1-c1cccc2ccccc12,-11.1% [at 10 µM]
18,CCS(=O)(=O)N1CCc2nc(-c3cccc(F)c3)nc(NC3CC3)c2C1,-10.7% [at 2.6 µM]
19,COCC1(C(=O)N2CCc3c(nc(-c4ccccc4)[nH]c3=O)C2)CCC1,24.5%
20,Cc1ccc(CN2C[C@@H]3C[C@H](C(=O)Nc4ccccc4)[C@@H](C2)O3)cc1,4.12% [at 0.6 µM]
21,CC(C)CNC(=O)[C@H]1C[C@H]2CN(Cc3cccc(Cl)c3)C[C@H]1O2,13.8% [at 0.3 µM]
22,CC(C)(C)c1nc2ccccc2c2nnc(SCc3ccccn3)n12,9.04% [at 0.3 µM]
23,CN1CCN(Cc2cnc3n2CCN(CC2CCOCC2)C3)CC1,22.9% [at 1.2 µM]
24,CN(C)C(=O)CN1CCOCC2(CCN(CC3CCOC3)CC2)C1 (stereo not given),12.7%

row,Structure (SMILES),max activity
1,CN1CCCN(C(=O)c2cc3c(c4ccccc4n3CC3CC3)n2S(C)(=O)=O)CC1,25.4%
2,O=C(c1cnccn1)N1CC(=O)N2[C@H](CO)[C@H](c3ccc(/C=C/c4ccccc4)cc3)[C@@H]2C1,9.53% [at 10 µM]
3,COC12CC(COC(=O)c3cncc(Br)c3)CN(C)C1Cc1cn(C)c3cccc2c13 (stereo not given),-18.1% [at 1.2 µM]
4,CC(=O)NCc1nnn2c1CN(c1ncccn1)CCC2,-8.02% [at 0.6 µM] and 9.77% [at 0.6 µM]
5,CC(C)NC(=O)N1CC[C@@H]2[C@H]1c1cc(-c3ccc(F)cc3)ccc1N(C)[C@H]2CO,11.4% [at 10 µM]
6,CCC(=O)N1CC[C@@H]2[C@H]1c1cc(-c3ccc(C#N)cc3)ccc1N(C)[C@H]2CO,-11.1% [at 0.6 µM]
7,CN1c2ccc(C#Cc3cccnc3)cc2[C@@H]2[C@@H](CCN2C(=O)c2cccc(F)c2)[C@H]1CO,5.34%
8,CCC(=O)N1CC[C@@H]2[C@@H](CO)N(C)c3ccc(-c4ccc(C#N)cc4)cc3[C@@H]21,-14.1% [at 1.2 µM]
9,COc1cccc(-c2ccc3c(c2)[C@@H]2[C@@H](CCN2C(=O)c2ccccc2F)[C@@H](CO)N3C)c1,24%
10,COc1ccc(-c2ccc3c(c2)[C@@H]2[C@@H](CCN2C(=O)c2ccncc2)[C@H](CO)N3C)cc1,-18.6% [at 5 µM]
11,NC(N)=N/N=C/c1c(Cl)cccc1Cl,-13.6% [at 2.35 µM]
12,C=CCN1C(=O)CCCC12CCCN(S(=O)(=O)Cc1ccccc1)C2 (stereo not given),-8.38% [at 10 µM]
13,CN(C)CCNC(=O)c1c2c(NCc3cccnc3)ncnc2n2ccccc12,8.13% [at 10 µM]
14,CCN1Cc2c(C(=O)Nc3ccc(C)cc3)ncn2-c2ccccc2S1(=O)=O,-12.3% [at 0.16 µM]
15,CC(C)N1c2ccc(F)cc2[C@@H]2CN(C(=O)c3ccco3)CC[C@H]21,9.4%
16,Cc1ccccc1-c1ccc([C@@H]2[C@@H](CO)N3CCCCN(S(=O)(=O)Cc4ccccc4)C[C@H]23)cc1,6.43% [at 10 µM]
17,Cc1ccoc1C(=O)N1CC[C@H]2CO[C@@H](CN3CCN(C)CC3)[C@@H]2C1,-13%
18,COc1ccc(C[C@H]2CN(C(=O)c3ccnn3C)CC[C@H]2OC)cc1,-12.6% [at 5 µM]
19,O=C(Nc1ccccc1)[C@@H]1[C@@H](CO)[C@@H]2Cn3c(ccc(C4=CCCCC4)c3=O)[C@@H]2N1Cc1cocn1,-11.6% [at 10 µM]
20,CCN1CC2(CCN(C(=O)COc3ccccc3)CC2)COc2ccccc2S1(=O)=O,-3.38% [at 2.6 µM]
21,CCOCC1CC2(CCN(C(=O)COc3ccc(C)cc3)CC2)CO1 (stereo not given),-10.4% [at 5 µM]
22,CC(C)n1ncc(NC(=O)Cn2ccc(-c3ccc(C(F)(F)F)cc3)n2)n1,-7.47% [at 0.3 µM]
